Experimental data from ChEMBL document CHEMBL1961873, “Compounds: GSK PKIS; Assays: Nanosyn kinase panel” (2012).

Experiments:
[1] = biological target: T1, Serine/threonine-protein kinase D2 (Homo sapiens) (UniProt Q9BZL6); details: at 1 µM;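 further: mean value of PRKD2 inhibition, from the GSK PKIS screening panel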
T1 sequence (whole entry): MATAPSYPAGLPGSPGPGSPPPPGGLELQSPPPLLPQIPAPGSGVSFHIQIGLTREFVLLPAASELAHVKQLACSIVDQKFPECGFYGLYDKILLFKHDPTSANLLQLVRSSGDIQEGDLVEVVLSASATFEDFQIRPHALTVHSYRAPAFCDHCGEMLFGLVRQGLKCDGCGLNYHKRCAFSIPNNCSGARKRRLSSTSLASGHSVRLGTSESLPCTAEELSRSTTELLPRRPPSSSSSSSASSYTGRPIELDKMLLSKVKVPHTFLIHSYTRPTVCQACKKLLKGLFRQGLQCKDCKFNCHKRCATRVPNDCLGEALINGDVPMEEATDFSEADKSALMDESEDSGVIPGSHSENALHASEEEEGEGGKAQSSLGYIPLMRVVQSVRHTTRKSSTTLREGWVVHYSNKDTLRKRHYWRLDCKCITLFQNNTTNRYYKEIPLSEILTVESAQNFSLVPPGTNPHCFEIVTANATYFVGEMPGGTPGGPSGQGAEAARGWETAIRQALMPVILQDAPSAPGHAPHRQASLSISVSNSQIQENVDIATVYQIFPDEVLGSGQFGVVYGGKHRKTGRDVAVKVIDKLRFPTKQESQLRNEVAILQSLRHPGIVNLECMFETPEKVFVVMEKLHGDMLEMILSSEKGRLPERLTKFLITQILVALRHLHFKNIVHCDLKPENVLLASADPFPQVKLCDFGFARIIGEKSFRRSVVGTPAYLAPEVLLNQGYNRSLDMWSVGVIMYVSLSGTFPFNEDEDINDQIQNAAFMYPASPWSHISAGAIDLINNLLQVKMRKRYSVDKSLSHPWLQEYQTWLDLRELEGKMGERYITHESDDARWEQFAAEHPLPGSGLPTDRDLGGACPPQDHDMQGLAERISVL

[2] = biological target: T2, Serine/threonine-protein kinase D3 (Homo sapiens) (UniProt O94806); details: at 0.1 µM
T2 sequence (whole entry): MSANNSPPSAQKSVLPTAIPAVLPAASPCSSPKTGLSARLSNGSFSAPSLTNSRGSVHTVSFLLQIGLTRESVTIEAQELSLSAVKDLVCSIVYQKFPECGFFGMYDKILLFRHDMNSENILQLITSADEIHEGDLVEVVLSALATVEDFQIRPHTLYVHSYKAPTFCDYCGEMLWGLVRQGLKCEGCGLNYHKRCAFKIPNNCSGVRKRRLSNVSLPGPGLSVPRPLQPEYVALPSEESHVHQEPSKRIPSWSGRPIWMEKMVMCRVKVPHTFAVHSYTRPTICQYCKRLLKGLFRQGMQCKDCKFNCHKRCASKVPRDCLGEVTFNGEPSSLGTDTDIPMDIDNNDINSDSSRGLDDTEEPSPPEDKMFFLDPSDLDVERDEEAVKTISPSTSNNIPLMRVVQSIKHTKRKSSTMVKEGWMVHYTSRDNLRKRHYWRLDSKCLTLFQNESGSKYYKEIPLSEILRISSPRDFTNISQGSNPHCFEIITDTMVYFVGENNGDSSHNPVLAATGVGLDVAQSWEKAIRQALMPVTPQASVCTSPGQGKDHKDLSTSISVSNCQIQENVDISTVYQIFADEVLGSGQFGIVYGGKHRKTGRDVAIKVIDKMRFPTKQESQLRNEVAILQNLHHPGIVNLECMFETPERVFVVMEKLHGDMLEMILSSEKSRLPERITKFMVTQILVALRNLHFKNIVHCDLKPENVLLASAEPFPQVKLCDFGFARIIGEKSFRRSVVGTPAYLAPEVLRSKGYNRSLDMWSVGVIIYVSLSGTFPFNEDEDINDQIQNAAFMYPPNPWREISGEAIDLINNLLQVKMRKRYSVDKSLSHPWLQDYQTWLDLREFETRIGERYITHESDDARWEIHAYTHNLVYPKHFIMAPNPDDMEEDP

[3] = biological target: T2, Serine/threonine-protein kinase D3 (Homo sapiens); details: at 1 µM
[4] = biological target: T3, cGMP-dependent protein kinase 1 (Homo sapiens) (UniProt Q13976); details: at 0.1 µM
T3 sequence (whole entry): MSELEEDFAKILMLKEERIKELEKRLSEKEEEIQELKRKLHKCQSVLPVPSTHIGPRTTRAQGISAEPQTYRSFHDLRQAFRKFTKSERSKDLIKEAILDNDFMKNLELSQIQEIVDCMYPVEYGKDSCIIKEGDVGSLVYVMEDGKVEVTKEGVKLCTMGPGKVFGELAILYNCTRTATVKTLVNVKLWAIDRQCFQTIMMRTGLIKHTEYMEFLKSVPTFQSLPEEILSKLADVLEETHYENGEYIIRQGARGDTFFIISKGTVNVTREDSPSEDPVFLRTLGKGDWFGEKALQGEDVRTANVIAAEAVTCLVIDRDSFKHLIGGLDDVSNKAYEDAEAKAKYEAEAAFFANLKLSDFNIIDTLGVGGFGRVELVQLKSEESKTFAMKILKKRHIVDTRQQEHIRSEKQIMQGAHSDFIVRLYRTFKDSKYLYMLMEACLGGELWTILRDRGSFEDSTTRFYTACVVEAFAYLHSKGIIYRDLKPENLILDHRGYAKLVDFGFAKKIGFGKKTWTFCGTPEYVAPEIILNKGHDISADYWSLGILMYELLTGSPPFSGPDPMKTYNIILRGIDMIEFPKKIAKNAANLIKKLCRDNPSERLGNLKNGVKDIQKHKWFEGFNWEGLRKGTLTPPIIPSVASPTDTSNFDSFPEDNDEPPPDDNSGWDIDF

[5] = biological target: T3, cGMP-dependent protein kinase 1 (Homo sapiens); details: at 1 µM
[6] = biological target: T4, cGMP-dependent protein kinase 2 (Homo sapiens) (UniProt Q13237); details: at 0.1 µM
T4 sequence (whole entry): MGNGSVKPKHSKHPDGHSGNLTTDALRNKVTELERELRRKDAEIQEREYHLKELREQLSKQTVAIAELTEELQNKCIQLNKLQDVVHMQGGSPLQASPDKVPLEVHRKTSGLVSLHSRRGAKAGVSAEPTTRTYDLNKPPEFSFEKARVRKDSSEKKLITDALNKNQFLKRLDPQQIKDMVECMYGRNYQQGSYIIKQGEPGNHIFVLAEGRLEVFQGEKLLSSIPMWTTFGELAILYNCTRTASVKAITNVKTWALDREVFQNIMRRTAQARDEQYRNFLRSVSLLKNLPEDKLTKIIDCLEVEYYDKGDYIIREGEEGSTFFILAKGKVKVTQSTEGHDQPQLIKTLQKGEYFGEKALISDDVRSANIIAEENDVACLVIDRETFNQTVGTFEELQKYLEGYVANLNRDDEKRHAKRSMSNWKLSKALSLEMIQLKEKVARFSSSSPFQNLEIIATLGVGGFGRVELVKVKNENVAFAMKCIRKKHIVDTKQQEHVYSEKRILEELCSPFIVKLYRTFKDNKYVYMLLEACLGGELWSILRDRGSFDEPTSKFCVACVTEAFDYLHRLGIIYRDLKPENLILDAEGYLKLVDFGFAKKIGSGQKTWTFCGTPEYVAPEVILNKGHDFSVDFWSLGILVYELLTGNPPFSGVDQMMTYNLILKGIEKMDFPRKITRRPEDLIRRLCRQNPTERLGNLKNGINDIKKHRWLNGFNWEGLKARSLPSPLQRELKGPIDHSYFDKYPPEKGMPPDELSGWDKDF

[7] = biological target: T4, cGMP-dependent protein kinase 2 (Homo sapiens); details: at 1 µM
[8] = biological target: T5, cAMP-dependent protein kinase catalytic subunit PRKX (Homo sapiens) (UniProt P51817); details: at 0.1 µM
T5 sequence (whole entry): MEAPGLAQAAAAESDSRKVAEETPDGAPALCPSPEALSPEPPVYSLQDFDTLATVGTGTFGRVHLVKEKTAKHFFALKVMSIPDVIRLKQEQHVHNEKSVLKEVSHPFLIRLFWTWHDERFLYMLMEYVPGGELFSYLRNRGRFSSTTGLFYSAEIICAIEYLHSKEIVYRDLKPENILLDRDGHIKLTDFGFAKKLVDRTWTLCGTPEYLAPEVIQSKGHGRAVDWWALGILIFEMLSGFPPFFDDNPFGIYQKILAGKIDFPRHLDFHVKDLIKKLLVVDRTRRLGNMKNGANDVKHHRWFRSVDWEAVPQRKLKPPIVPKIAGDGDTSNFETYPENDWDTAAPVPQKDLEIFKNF

[9] = biological target: T5, cAMP-dependent protein kinase catalytic subunit PRKX (Homo sapiens); details: at 1 µM
[10] = biological target: Rho-associated protein kinase 1 (Homo sapiens) (UniProt Q13464); details: at 0.1 µM;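 further: values are mean percent inhibition of ROCK1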
Rho-associated protein kinase 1 (Homo sapiens), sequence (Q13464 2-1354 limits assumed): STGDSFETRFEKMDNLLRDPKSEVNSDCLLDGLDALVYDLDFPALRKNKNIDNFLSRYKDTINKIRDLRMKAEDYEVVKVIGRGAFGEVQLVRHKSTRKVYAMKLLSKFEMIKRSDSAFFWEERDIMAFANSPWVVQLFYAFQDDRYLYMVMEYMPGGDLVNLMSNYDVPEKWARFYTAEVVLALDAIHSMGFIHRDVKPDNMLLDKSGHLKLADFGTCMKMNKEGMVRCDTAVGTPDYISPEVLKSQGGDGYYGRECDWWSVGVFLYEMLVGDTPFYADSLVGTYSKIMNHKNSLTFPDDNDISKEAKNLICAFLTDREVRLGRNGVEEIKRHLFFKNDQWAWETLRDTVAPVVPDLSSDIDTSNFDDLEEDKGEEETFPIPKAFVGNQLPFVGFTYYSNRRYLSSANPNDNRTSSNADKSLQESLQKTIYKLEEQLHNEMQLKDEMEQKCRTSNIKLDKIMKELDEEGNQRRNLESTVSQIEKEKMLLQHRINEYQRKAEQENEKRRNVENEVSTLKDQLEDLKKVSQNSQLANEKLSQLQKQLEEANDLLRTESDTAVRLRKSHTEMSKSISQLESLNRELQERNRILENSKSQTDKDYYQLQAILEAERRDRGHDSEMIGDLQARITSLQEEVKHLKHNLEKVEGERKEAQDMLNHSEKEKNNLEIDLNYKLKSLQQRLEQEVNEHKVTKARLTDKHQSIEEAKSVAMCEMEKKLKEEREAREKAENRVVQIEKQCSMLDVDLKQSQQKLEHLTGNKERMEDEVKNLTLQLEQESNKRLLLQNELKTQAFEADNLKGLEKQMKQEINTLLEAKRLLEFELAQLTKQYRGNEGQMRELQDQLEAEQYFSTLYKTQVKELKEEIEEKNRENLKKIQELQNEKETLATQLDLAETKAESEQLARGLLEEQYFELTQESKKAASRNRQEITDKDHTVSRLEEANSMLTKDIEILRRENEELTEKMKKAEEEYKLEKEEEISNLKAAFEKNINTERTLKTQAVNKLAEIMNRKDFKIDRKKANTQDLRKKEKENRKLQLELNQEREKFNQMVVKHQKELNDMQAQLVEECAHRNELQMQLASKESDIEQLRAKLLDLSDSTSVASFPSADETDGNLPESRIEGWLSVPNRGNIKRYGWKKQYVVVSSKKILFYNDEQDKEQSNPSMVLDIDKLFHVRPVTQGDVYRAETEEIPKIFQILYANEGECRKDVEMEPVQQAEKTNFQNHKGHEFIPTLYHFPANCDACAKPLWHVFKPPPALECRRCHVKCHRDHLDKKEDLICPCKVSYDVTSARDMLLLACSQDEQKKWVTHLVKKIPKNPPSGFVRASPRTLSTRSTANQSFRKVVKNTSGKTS

| SMILES | inhibition [1] [%] | inhibition [2] [%] | inhibition [3] [%] | inhibition [4] [%] | inhibition [5] [%] | inhibition [6] [%] | inhibition [7] [%] | inhibition [8] [%] | inhibition [9] [%] | inhibition [10] [%] |
| --- | --- | --- | --- | --- | --- | --- | --- | --- | --- | --- |
| O=C(O[C@H]1CN[C@H](C#Cc2cc3ncnc(Nc4ccc(Cc5ccccc5)cc4)c3s2)C1)N1CCOCC1 | 1.56 | 1.99 | 1.5 | 3.46 | 3.85 | 4.54 | 3.68 | 3.27 | 3.94 | 2.02 |
| FC(F)(F)c1cccc(-c2nn3ncccc3c2-c2ccnc(Nc3ccc4c(c3)OCCO4)n2)c1 | 49 | 6.61 | 47.2 | 0.41 | 2.81 | 0.46 | 3.03 | 0.27 | -1.55 | 0 |
| N#Cc1c(NC(=O)CN2CCOCC2)sc2c1CCCC2 | 6.36 | 4.08 | 6.46 | 3.2 | 4.74 | 2.59 | 2.65 | 2.18 | 3.49 | 0.84 |
| CC(=O)NCc1cccc(C#Cc2cncnc2Nc2ccc(OCc3cccc(F)c3)c(Cl)c2)c1 | 2.16 | 1.12 | 1.92 | 1.14 | 1.95 | 1.31 | 2.28 | 1.14 | 2.2 | 0.02 |
| N#Cc1c(NC(=O)c2ccc(F)cc2)sc2c1CCCC2 | 2.16 | 1.7 | 1.92 | 0.21 | 1.54 | -0.45 | 3.35 | 0.52 | 1.79 | 0.43 |
| CN(C)CCOc1ccc(-c2nc(-c3ccncc3)c(-c3ccc4c(c3)CC/C4=N\O)[nH]2)cc1 | 6.37 | 3.58 | 5.44 | 2.17 | 6.12 | 2.69 | 12.3 | 1.16 | 1.33 | 0.51 |
| CCOc1ccc2c(-c3ccnc(Nc4cccc(C(F)(F)F)c4)n3)cnn2n1 | 1.84 | 3.02 | 3.58 | 0.52 | 1.15 | 0.91 | 0.29 | 0.1 | -0.76 | -1.15 |
| COC(=O)Nc1nc2ccc(S(=O)(=O)c3ccc(NC(=O)Nc4cc(C(F)(F)F)ccc4F)cc3)cc2[nH]1 | 5.37 | 3.18 | 5.1 | 2.21 | 3.86 | 2.34 | 2.48 | 0.54 | -0.36 | 0.44 |
| COc1cc(Nc2nccc(Nc3ccc4c(C)n[nH]c4c3)n2)cc(OC)c1OC | 2.94 | 1.3 | 2.54 | 3.29 | 3.61 | 2.12 | 2.71 | 0.71 | -0.26 | 2.06 |
